From PubChem BioAssay (EPA / NIEHS) come the findings set out here.

Records with an inconclusive call do not appear. Activity calls are given as the source filed them. How the source made its calls: active means hit-call score of the fitted dose curve at least 0.9, where 1 is the maximum; inconclusive means response in the unintended direction; inactive means score below 0.9.

Sequence of Luciferin 4-monooxygenase (Photinus pyralis) (P08659 whole entry, looked up): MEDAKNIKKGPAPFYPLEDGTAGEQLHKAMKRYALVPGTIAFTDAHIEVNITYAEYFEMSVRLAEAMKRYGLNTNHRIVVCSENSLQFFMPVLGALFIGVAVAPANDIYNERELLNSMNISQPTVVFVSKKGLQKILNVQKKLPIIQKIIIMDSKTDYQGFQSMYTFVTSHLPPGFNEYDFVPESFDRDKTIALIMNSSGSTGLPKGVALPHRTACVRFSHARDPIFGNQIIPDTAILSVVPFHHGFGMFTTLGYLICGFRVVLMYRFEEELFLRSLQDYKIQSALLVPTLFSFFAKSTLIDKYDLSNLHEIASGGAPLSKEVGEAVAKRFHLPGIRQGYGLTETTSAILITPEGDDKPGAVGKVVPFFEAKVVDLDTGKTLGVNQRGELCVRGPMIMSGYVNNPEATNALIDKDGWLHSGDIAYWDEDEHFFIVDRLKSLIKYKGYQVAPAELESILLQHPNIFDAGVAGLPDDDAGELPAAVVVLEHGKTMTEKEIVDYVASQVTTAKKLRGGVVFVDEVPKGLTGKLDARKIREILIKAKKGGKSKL

For the test, the target named is Luciferin 4-monooxygenase (Photinus pyralis) (UniProt P08659). Kind of test: CCTE_Simmons_QuantiLum_inhib_2: CCTE's Firefly Luciferase Inhibition Assay, Simmons Lab (AID 2283767).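 On AC50: potency for inhibitors that lower luciferase luminescence relative to DMSO.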 As for the experimental part:
CCTE_Simmons_QuantiLum_inhib_2 is a biochemical, single-readout assay that uses purified luciferase enzyme in a cell-free assay.Measurements were taken 0.5 hour after chemical dosing in a 384-well plate.CCTE_Simmons_QuantiLum_inhib_2 is the assay component measured from the CCTE_Simmons_QuantiLum_inhib_2 assay. It is designed to make measurements of enzyme activity, a form of enzyme reporter, as detected with bioluminescence signals by Luciferase-coupled Quantilum levels technology. This is a secondary assay to CCTE_Simmons_AUR_TPO to evaluate nonspecific enzyme inhibition.Data from the assay component CCTE_Simmons_QuantiLum_inhib_2 was analyzed at the endpoint, CCTE_Simmons_QuantiLum_inhib_2, in the positive analysis fitting direction relative to DMSO as the negative control and baseline of activity. Using a type of enzyme reporter, measures of enzyme activity for loss-of-signal activity can be used to understand inhibition of firefly luciferase. This is an assay endpoint to indicate nonspecific protein inhibition for comparison to aeid 1508 for thyroperoxidase inhibition. To generalize the intended target to other relatable targets, this assay endpoint is annotated to the oxidoreductase intended target family, where the subfamily is monooxygenase.
Quanti-Lum recombinant luciferase (Promega; Madison, Wisconsin) was diluted to 76.9 ng/ml with 200mM potassium phosphate buffer supplemented with 1 mg/ml bovine serum albumin and 65ul (5ng recombinant luciferase) per well was dispensed into opaque, white 384-well plates (Greiner, BioExpress) using an automated liquid handler (BioTek MicroFlo) with a plastic 5 ul tubing cassette. Test compounds were administered using the HDRT as described earlier to achieve a 0.5% final DMSO concentration. Microplates were incubated at 37C in the dark for 30min to mimic the AUR-TPO assay conditions. Luciferase detection reagent (25 ul per well; 9.2 mM dithiothreitol, 75uM Coenzyme A, 147uM dATP, 150uM D-luciferin, 8.9 mM Tricine, 297uM (MgCO3)4.Mg(OH)2.5H20, 742uM MgSO4, 27.8uM EDTA, pH 7.8, final assay concentrations) was then added using a BMG Clariostar plate reader equipped with syringe injectors (BMG LabTech; GmbH). Plates were read using a kinetic luminescence protocol (top read) whereby each well was individually injected with luciferase detection reagent immediately prior to measurement. Three biological replicates of technical singles were run for every chemical concentration tested. A titrated range of LUCINH2 served as a positive control on each plate of the luciferase inhibition screening assay. Test chemicals were administered as a titrated series of 8 concentrations from 5 nM up to 87.5 uM [final] for 30 minutes prior to single endpoint detection. Dimethylsulfoxide [DMSO] was used as the vehicle control. Luciferase Inhibitor I [2-(5-(2-Methoxyphenyl)-1,2,4-oxadiazol-3-yl)pyridine] was used as the positive control and was administered as a titrated series of 8 concentrations from 1 nM up to 100 uM [final].
For the compound `CC(C)(C)c1cccc(C(C)(C)C)c1O`, the compound was classed as inactive.
For the compound `N#C[C@@H]1CC(F)(F)CN1C(=O)CNC1CC2CCC(C1)N2c1ncccn1` (stereo partly drawn), the result was inactive.
Turning to `CC[C@H](c1ccc(O)cc1)[C@@H](CC)c1ccc(O)cc1`, the result was inactive.
Consider `CN1CCN(c2ccccc2/C=C2\SCCN(c3ccc(Cl)c(Cl)c3)C2=O)CC1`, for which the outcome was inactive.
Regarding `CC(C)(C)c1cc(C(C)(C)C)c(O)c(C(C)(C)C)c1`, the call was inactive.
Turning to `CCCCCCCCCCCCc1ccccc1S(=O)(=O)O`, the call was inactive.
The AC50 is the concentration giving half of the maximal activity seen. As to `NC(=O)N(O)[C@@H]1C=C[C@H](Oc2cccc(Oc3ccc(F)cc3)c2)C1`, the AC50 was 16.7 µM (active).
On the same count and under the same terms, the figure for `Nc1cccc2c(N)cccc12` is 10.6 µM (active); for `c1ccc2cc3c(ccc4ccccc43)cc2c1` it is 17.3 µM (active).
The same measure, in the same setting: the figure for `O=C(O)c1ccccc1C(c1ccc(O)cc1)c1ccc(O)cc1` is 15.3 µM (active).
As for `CCCCCCCCCCCCCC[N+](C)(C)C`, the compound was classed as inactive.
On the same count and under the same terms, for `Cc1cc(C)c(O)c(C)c1` the value was “inactive”.
The same measure, in the same setting: for `CCC(=C(c1ccc(O)cc1)c1ccc(OCCN(C)C)cc1)c1ccccc1` the value was “inactive”.
`Oc1cccc(O)c1`: the concentration at half-maximal activity (AC50) is 16.1 µM (active).
On to `CC#C[C@]1(O)CC[C@H]2[C@@H]3CCC4=CC(=O)CCC4=C3[C@@H](c3ccc(N(C)C)cc3)C[C@@]21C`, for which the compound was classed as inactive.
For `O=c1c(-c2ccc(O)cc2)coc2cc(O)ccc12`, the AC50 is 8.1 µM (active).
`Oc1cc2ccccc2c2ccccc12`: the AC50 is 30.1 µM (active).
On to `COc1ccc([N+](=O)[O-])cc1N`, for which the call was inactive.
On the same count and under the same terms, for `CC1=C(/C=C/C(C)=C/C=C/C(C)=C/C(=O)O)C(C)(C)CCC1` the value was “inactive”; for `CCN(CC)CCNc1ccc(CNC=O)c2sc3ccc(OC)cc3c(=O)c12`, “inactive”.
For the compound `CC(C)(C)c1ccc(O)c(C(C)(C)C)c1`, the outcome was inactive.
As for `CCCCCCCCCCCCN1CCCC1=O`, the AC50 was 31.1 µM (active).
`Cc1oc(-c2ccccc2)nc1CCOc1ccc(C[C@H](Nc2ccccc2C(=O)c2ccccc2)C(=O)O)cc1`: the compound was classed as inactive.
